Activity calls are given as the source filed them. Calls follow the shape of the dose curve; as a rule, active = well fitted curve in the direction sought with a large enough effect in the repeat runs; inconclusive = weak or mixed curves; inactive = flat fitted curve, though single readings scatter.
Test: qHTS assay to test for compound auto fluorescence at 460 nm (blue) in HEK293 cell free culture (AID 720681)
Details: cell-free medium, autofluorescence 405/460 nm (blue); series mostly up to 46 µM
Outline: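 Test compounds were pinned into cell-free culture medium (DMEM with 10% FBS) and fluorescence was read directly at Ex/Em 405/460 nm. Signals were expressed as fluorescence equivalents of triamterene, with DMSO vehicle as control.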
% is scaled to controls: 0 for no effect and ±100 for the full control effect.

Row | Compound | outcome | fluorescence, % of fluorescent control
1 | COc1nc(N)nc2c1ncn2[C@@H]1O[C@H](CO)[C@@H](O)[C@@H]1O | inactive | –
2 | CC(C)(C)NCCNC(C)(C)C | inactive | –
3 | CCSC(=O)N(CC(C)C)CC(C)C | inactive | –
4 | CC1(C)CO[C@@H](CC(=O)O)CN1 | inactive | –
5 | COCCc1ccc(OCC(O)CNC(C)C)cc1 (stereo unspecified) | inactive | –
6 | O=C1NC(=O)[C@@]2(CCOc3ccc(F)cc32)N1 | inactive | –
7 | N[C@H]1CN(c2c(F)cc3c(=O)c(C(=O)O)cn(C4C[C@H]4F)c3c2Cl)CC12CC2 (stereo partly specified) | inactive | –
8 | CCCCCCCCCCCCN(CCCCCCCCCCCC)CCCCCCCCCCCC | inactive | –
9 | CC(C[N+](C)(C)C)OC(N)=O (stereo unspecified) | inactive | –
10 | O=C(O)CCCc1ccccc1 | inactive | –
11 | N#Cc1ccc(C2CCCc3cncn32)cc1 (stereo unspecified) | inactive | –
12 | CCOC(C)(C)C | inactive | –
13 | c1ccc(CC2=NCCN2)cc1 | inactive | –
14 | O=C(O)c1ccccc1OP(=O)(O)O | inactive | –
15 | C=CCS(=O)(=O)O | inactive | –
16 | O=C(O)CCCl | inactive | –
17 | COC(=O)[C@@H](N)Cc1ccc(O)c(O)c1 | inactive | –
18 | NS(=O)(=O)c1cc(C(=O)O)cc(N2CCCC2)c1Oc1ccccc1 | inactive | –
19 | CCOC(=O)c1cccc(N)c1 | inactive | –
20 | CN(C(=O)c1c(O)c2ccccc2n(C)c1=O)c1ccccc1 | inactive | –

Row | Compound | outcome | fluorescence, % of fluorescent control
21 | CC(=O)c1ccccc1O | inactive | –
22 | CO[Si](CCCOCC1CO1)(OC)OC (stereo unspecified) | inactive | –
23 | CCCN(CCC)CCc1cccc2c1CC(=O)N2 | inactive | –
24 | NC(=O)COCCN1CCN(C(c2ccccc2)c2ccc(Cl)cc2)CC1 (stereo unspecified) | inactive | –
25 | NC(=O)Nc1ccccc1 | inactive | –
26 | COc1c(N2C[C@@H]3CCCN[C@@H]3C2)c(F)cc2c(=O)c(C(=O)O)cn(C3CC3)c12 | inactive | –
27 | CCC(=O)OC(C)c1ccccc1 (stereo unspecified) | inactive | –
28 | CCCc1cc(C(N)=S)ccn1 | inactive | –
29 | CC/C=C\CC/C=C/C(OCC)OCC | inactive | –
30 | CCN1CCC[C@H]1CNC(=O)c1c(O)c(Cl)cc(Cl)c1OC | inactive | –
31 | OC(CCN1CCCCC1)(c1ccccc1)C1CC2C=CC1C2 (stereo unspecified) | inactive | –
32 | CCCN1CCCC[C@H]1C(=O)Nc1c(C)cccc1C | inactive | –
33 | Nc1cc(=O)[nH]c(N)n1 | inactive | –
34 | CC(C)CNCC(C)C | inactive | –
35 | O=C1CCCCCCCCCCCN1 | inactive | –
36 | COc1ccc2c(c1)c(CC(=O)OCC(=O)O)c(C)n2C(=O)c1ccc(Cl)cc1 | inactive | –
37 | COC(=O)c1c(Cl)c(Cl)c(C(=O)OC)c(Cl)c1Cl | inactive | –
38 | N=C(N)c1ccc(OCCCOc2ccc(C(=N)N)cc2)cc1 | inactive | –
39 | CCCCCCCCCCCCCC=O | – | -0.0434% [at 3.72 µM] (inactive)
40 | N[C@H](C(=O)O)c1ccc(O)cc1 | inactive | –

Test: qHTS assay to test for compound auto fluorescence at 535 nm (green) in HEK293 cell free culture (AID 720682)
Details: cell-free medium, green autofluorescence 485/535 nm, stronger effect = higher value; series mostly up to 46 µM
Outline: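 No cells present: wells hold DMEM supplemented with 10% FBS, into which compound or vehicle is pinned. Green emission is then recorded (485 nm excitation, 535 nm emission) and scaled to fluorescein.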

Row | Compound | outcome | activity change
41 | COc1nc(N)nc2c1ncn2[C@@H]1O[C@H](CO)[C@@H](O)[C@@H]1O | inactive | –
42 | CC(C)(C)NCCNC(C)(C)C | inactive | –
43 | CCSC(=O)N(CC(C)C)CC(C)C | inactive | –
44 | CC1(C)CO[C@@H](CC(=O)O)CN1 | inactive | –
45 | O=C1NC(=O)[C@@]2(CCOc3ccc(F)cc32)N1 | inactive | –
46 | N[C@H]1CN(c2c(F)cc3c(=O)c(C(=O)O)cn(C4C[C@H]4F)c3c2Cl)CC12CC2 (stereo partly specified) | inactive | –
47 | CCCCCCCCCCCCN(CCCCCCCCCCCC)CCCCCCCCCCCC | inactive | –
48 | N#Cc1ccc(C2CCCc3cncn32)cc1 (stereo unspecified) | inactive | –
49 | CCOC(C)(C)C | inactive | –
50 | c1ccc(CC2=NCCN2)cc1 | inactive | –
51 | O=C(O)c1ccccc1OP(=O)(O)O | inactive | –
52 | C=CCS(=O)(=O)O | inactive | –
53 | O=C(O)CCCl | inactive | –
54 | NS(=O)(=O)c1cc(C(=O)O)cc(N2CCCC2)c1Oc1ccccc1 | inactive | –
55 | CCOC(=O)c1cccc(N)c1 | inactive | –
56 | CN(C(=O)c1c(O)c2ccccc2n(C)c1=O)c1ccccc1 | inactive | –

Row | Compound | outcome | activity change
57 | CC(=O)c1ccccc1O | inactive | –
58 | NC(=O)COCCN1CCN(C(c2ccccc2)c2ccc(Cl)cc2)CC1 (stereo unspecified) | inactive | –
59 | COc1c(N2C[C@@H]3CCCN[C@@H]3C2)c(F)cc2c(=O)c(C(=O)O)cn(C3CC3)c12 | inactive | –
60 | CCC(=O)OC(C)c1ccccc1 (stereo unspecified) | inactive | –
61 | CCCc1cc(C(N)=S)ccn1 | inactive | –
62 | CC/C=C\CC/C=C/C(OCC)OCC | inactive | –
63 | CCN1CCC[C@H]1CNC(=O)c1c(O)c(Cl)cc(Cl)c1OC | inactive | –
64 | OC(CCN1CCCCC1)(c1ccccc1)C1CC2C=CC1C2 (stereo unspecified) | inactive | –
65 | CCCN1CCCC[C@H]1C(=O)Nc1c(C)cccc1C | inactive | –
66 | Nc1cc(=O)[nH]c(N)n1 | inactive | –
67 | CC(C)CNCC(C)C | inactive | –
68 | O=C1CCCCCCCCCCCN1 | inactive | –
69 | COc1ccc2c(c1)c(CC(=O)OCC(=O)O)c(C)n2C(=O)c1ccc(Cl)cc1 | inactive | –
70 | N=C(N)c1ccc(OCCCOc2ccc(C(=N)N)cc2)cc1 | inactive | –
71 | CCCCCCCCCCCCCC=O | – | -0.0074% [at 3.72 µM] (inactive)

Test: qHTS assay to test for compound auto fluorescence at 590 nm (red) in HEK293 cell free culture (AID 720683)
Details: cell-free medium autofluorescence, Ex540/Em590 red; series mostly up to 46 µM
Outline: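 Tox21 10K library compounds were pinned into cell-free DMEM with 10% FBS and fluorescence was read at excitation 540 nm. Activity is expressed as Rose Bengal sodium equivalency.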

Row | Compound | outcome | fluorescence, % of fluorescent control
72 | COc1nc(N)nc2c1ncn2[C@@H]1O[C@H](CO)[C@@H](O)[C@@H]1O | inactive | –
73 | CC(C)(C)NCCNC(C)(C)C | inactive | –
74 | CCSC(=O)N(CC(C)C)CC(C)C | inactive | –
75 | CC1(C)CO[C@@H](CC(=O)O)CN1 | inactive | –
76 | COCCc1ccc(OCC(O)CNC(C)C)cc1 (stereo unspecified) | inactive | –
77 | O=C1NC(=O)[C@@]2(CCOc3ccc(F)cc32)N1 | inactive | –
78 | N[C@H]1CN(c2c(F)cc3c(=O)c(C(=O)O)cn(C4C[C@H]4F)c3c2Cl)CC12CC2 (stereo partly specified) | inactive | –
79 | CCCCCCCCCCCCN(CCCCCCCCCCCC)CCCCCCCCCCCC | inactive | –
80 | CC(C[N+](C)(C)C)OC(N)=O (stereo unspecified) | inactive | –
81 | O=C(O)CCCc1ccccc1 | inactive | –
82 | N#Cc1ccc(C2CCCc3cncn32)cc1 (stereo unspecified) | inactive | –
83 | CCOC(C)(C)C | inactive | –
84 | c1ccc(CC2=NCCN2)cc1 | inactive | –
85 | O=C(O)c1ccccc1OP(=O)(O)O | inactive | –
86 | C=CCS(=O)(=O)O | inactive | –
87 | O=C(O)CCCl | inactive | –
88 | COC(=O)[C@@H](N)Cc1ccc(O)c(O)c1 | inactive | –
89 | NS(=O)(=O)c1cc(C(=O)O)cc(N2CCCC2)c1Oc1ccccc1 | inactive | –
90 | CCOC(=O)c1cccc(N)c1 | inactive | –
91 | CN(C(=O)c1c(O)c2ccccc2n(C)c1=O)c1ccccc1 | inactive | –

Row | Compound | outcome | fluorescence, % of fluorescent control
92 | CC(=O)c1ccccc1O | inactive | –
93 | CO[Si](CCCOCC1CO1)(OC)OC (stereo unspecified) | inactive | –
94 | CCCN(CCC)CCc1cccc2c1CC(=O)N2 | inactive | –
95 | NC(=O)COCCN1CCN(C(c2ccccc2)c2ccc(Cl)cc2)CC1 (stereo unspecified) | inactive | –
96 | NC(=O)Nc1ccccc1 | inactive | –
97 | COc1c(N2C[C@@H]3CCCN[C@@H]3C2)c(F)cc2c(=O)c(C(=O)O)cn(C3CC3)c12 | inactive | –
98 | CCC(=O)OC(C)c1ccccc1 (stereo unspecified) | inactive | –
99 | CCCc1cc(C(N)=S)ccn1 | inactive | –
100 | CC/C=C\CC/C=C/C(OCC)OCC | inactive | –
101 | CCN1CCC[C@H]1CNC(=O)c1c(O)c(Cl)cc(Cl)c1OC | inactive | –
102 | OC(CCN1CCCCC1)(c1ccccc1)C1CC2C=CC1C2 (stereo unspecified) | inactive | –
103 | CCCN1CCCC[C@H]1C(=O)Nc1c(C)cccc1C | inactive | –
104 | Nc1cc(=O)[nH]c(N)n1 | inactive | –
105 | CC(C)CNCC(C)C | inactive | –
106 | O=C1CCCCCCCCCCCN1 | inactive | –
107 | COc1ccc2c(c1)c(CC(=O)OCC(=O)O)c(C)n2C(=O)c1ccc(Cl)cc1 | inactive | –
108 | COC(=O)c1c(Cl)c(Cl)c(C(=O)OC)c(Cl)c1Cl | inactive | –
109 | N=C(N)c1ccc(OCCCOc2ccc(C(=N)N)cc2)cc1 | inactive | –
110 | CCCCCCCCCCCCCC=O | – | 0.0516% [at 3.72 µM] (inactive)
111 | N[C@H](C(=O)O)c1ccc(O)cc1 | inactive | –
